Screening data (PubChem)
TRHR PAM: allosteric enhancers of human TRH receptor; P34981; TRHR cells, fluo-8 calcium fluorescence, EC20 TRH enhancement; enhancement, % at 2 µM; 0.66% of 360,000 active; AID 493056; in the data active means enhancement above about 30%
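Enhancer read-out: after compound pinning and an initial kinetic agonist-mode read, an EC20 of TRH (10 nM final) was injected and fluo-8 calcium signal (Ex 480/Em 530) followed at 1 s/cycle for 100 cycles in TRHR-expressing cells.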
D1 potentiator: enhances dopamine response at the human D1 receptor. P21728. HEK293 TREx D1 cells, calcium flux, dopamine EC20 potentiation. potentiation, % at 10 µM. 0.036% of 360,000 active. AID 504651; in the data active means potentiation above about 30%
Target sequence (P21728 whole entry, looked up): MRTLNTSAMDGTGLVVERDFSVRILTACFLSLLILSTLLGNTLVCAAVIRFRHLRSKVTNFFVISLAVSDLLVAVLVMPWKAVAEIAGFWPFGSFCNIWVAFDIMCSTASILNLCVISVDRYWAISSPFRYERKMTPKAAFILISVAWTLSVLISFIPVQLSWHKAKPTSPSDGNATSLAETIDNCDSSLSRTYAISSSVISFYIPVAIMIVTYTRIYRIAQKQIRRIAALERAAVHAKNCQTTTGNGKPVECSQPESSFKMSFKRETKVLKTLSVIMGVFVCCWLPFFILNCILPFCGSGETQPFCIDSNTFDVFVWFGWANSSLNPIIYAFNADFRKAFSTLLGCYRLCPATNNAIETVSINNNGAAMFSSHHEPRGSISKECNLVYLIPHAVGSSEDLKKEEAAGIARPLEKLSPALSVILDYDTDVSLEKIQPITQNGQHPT
D1 antagonist: human D1 dopamine receptor antagonism. P21728. 3.2% of 360,000 active. AID 504652. HEK293 TREx D1 cells, calcium flux, dopamine EC80; hits give low values. activity change, negative = inhibition, % at 10 µM; in the data active means activity change below about -30%
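HEK293 T-REx cells expressing inducible, force-coupled D1 receptor; no-wash Ca dye, 30–90 min RT. Cmpd → 180 s read at 1 Hz → EC80 DA → 180 s read.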
D1 agonist: agonists of human D1 dopamine receptor | HEK293 T-REx D1 cells, calcium flux, agonist mode | P21728 | activation, % at 2 µM | 1% of 360,000 active | AID 504660
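Tetracycline-induced HEK293 TREx D1 cells, force-coupled to calcium signalling, were dye-loaded with a no-wash calcium kit. Compound was pin-added after a 10 s baseline. Fluorescence was read kinetically at 1 cycle/s for 180 s, with calcium rises flagged as agonism.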
TRHR agonist: TRH receptor (human) agonism | P34981 | TRHR cells, calcium flux fluo-8, FDSS agonist mode | 0.18% of 360,000 active | activation, % at 2 µM
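TRHR-expressing cells loaded with fluo-8 calcium dye; 23 nL library compound pin-transferred, kinetic FDSS fluorescence (Ex 480/Em 530) recorded about 180 s for agonist-induced calcium release, before a 10 nM TRH EC20 addition for potentiator mode.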
Large screens that a line does not name were inactive; ! = repeats disagree. The list is not random: actives were taken first. Their share in the collection is about 4.7%. Unless noted, no stated cut-off is given here; in the data, active means activation above about 30%; inactive means the rest.

CCCOc1ccc(CCc2n[nH]c(=S)n2-c2ccccc2)cc1	none
O=C(CCc1ccccc1)N/N=C\c1cc2c(cc1Br)OCO2	D1 antagonist -31
Cc1ccc2nc(N3CCN(C(=O)c4ccc(F)cc4)CC3)c(C#N)cc2c1	D1 antagonist -46
COC(=O)c1ccc(N2CCN(C(=O)c3ccccc3)CC2)c(NC(C)=O)c1	D1 antagonist -30.6
Cc1nnc(SCC2=C(C(=O)O)N3C(=O)C(NC(=O)c4cccc(F)c4F)C3SC2)s1 (stereo not given)	D1 antagonist -73
CSc1cccc(NC(=S)Nc2cc(C)ccc2C)c1	D1 antagonist -40
CCSc1nc(-c2ccccc2OC)nc2c1Cc1c(CO)cnc(C)c1O2	none
NCCCCCc1cn([C@@H](CCC(=O)O)C(=O)NCCCCCCCCCCC(=O)N2CCNCC2)nn1	none
Cc1ccc(NC(=O)Cn2ccsc2=N)cc1S(=O)(=O)N(C)C	none
CN(c1cccc(Cl)c1)S(=O)(=O)c1cccc(C(=O)NN2CCOCC2)c1	D1 antagonist -37 (no result: D1 potentiator)
COc1ccc(C(=O)Cn2c(=O)c(-c3cc(C)ccc3NC(C)=O)nc3ccccc32)cc1	none
Cc1cc(C)nc(NS(=O)(=O)c2ccc(NC(=O)Cc3ccccc3)cc2)n1	TRHR PAM 36
CCOc1cc(CNCC(C)C)cc(Cl)c1OCc1ccccc1	D1 agonist 47
Cc1[nH]c2ccc(-c3n[nH]c(=S)n3Cc3ccccc3)cc2c1C	D1 antagonist -32
CCc1ccc(NC(=O)N(Cc2ccc(C)cc2)Cc2cccn2-c2nnc(N3CCCC3=O)s2)cc1	none
Cc1ccc(C(=O)N2CCc3cc(CNC(=O)c4ccccc4F)ccc32)cc1	none
CC(=O)N1c2ccc(S(=O)(=O)N3CCC(C(=O)N4CCN(c5cc(Cl)ccc5C)CC4)CC3)cc2CC1C (stereo not given)	D1 antagonist -33
COc1ccc(CC(=O)NC(C)CCc2ccccc2)cc1OC (stereo not given)	none
Cc1ccc(S(=O)(=O)N(CC(=O)Nc2ccc3c(c2)OCO3)c2cc(Cl)cc(Cl)c2)cc1	none
Cc1cc(C)cc(NC(=O)CCCCCN2C(=O)[C@@H]3Cc4ccccc4CN3C2=O)c1	D1 antagonist -40
Cc1cc[n+](CC[n+]2ccc(C)cc2)cc1	none
NCCCCCc1cn([C@@H](CO)C(=O)NCCCCCCCCCCC(=O)N2CCNCC2)nn1	D1 antagonist -32
CC(=O)c1cccc(NC(=O)CSc2ccc(-c3ccco3)nn2)c1	D1 antagonist -56
COc1ccc(NC(=S)NCc2ccc(F)cc2)c(OC)c1	D1 antagonist -31
O=C(NCCN1CCOCC1)c1ccc(/C=C2\Sc3ccccc3N(Cc3ccccc3F)C2=O)cc1	none
C=CCOC(=O)C1=C(C)NC(SCC(=O)Nc2nccs2)=C(C#N)C1c1cccs1 (stereo not given)	D1 antagonist -75.5
CC(C)(c1ccccc1)c1ccc(OCCN2CCOCC2)cc1	none
CCOC(=O)c1cc(C)n(CC2CCC(C(=O)Nc3ccc(OC)cc3)CC2)c1C (stereo not given)	none
COc1ccc(-c2c(C)c3ccc(O)c(CN4CCN(CCO)CC4)c3oc2=O)cc1OC	none
CCn1cnnc1SCC(=O)NCC1COc2ccccc2O1 (stereo not given)	none
COc1ccc2nc(C)cc(NCc3ccc(F)cc3)c2c1	D1 agonist 85
Cc1cccc(C(=O)NC(=S)NNC(=O)c2cccs2)c1	D1 agonist 213.2, TRHR agonist 41.9
COc1cc(OC)cc(C(=O)N/N=C2/SCC(=O)N2Cc2ccco2)c1	none
COc1ccc(OC)c(Nc2sc(C(=O)c3ccccc3)c(N)c2S(=O)(=O)c2ccccc2)c1	D1 agonist 58
Cc1ccc(S(=O)(=O)NCC(=O)OCCOc2cccc(Cl)c2)cc1	D1 potentiator 40
Cc1cccc(NC(=O)CCCSc2nc3ccccc3[nH]2)c1	none
COC(=O)c1ccccc1NC(=O)C1CCCC1	none
COc1ccccc1N1CCN(S(=O)(=O)c2cn(C)c(=O)n(C)c2=O)CC1	D1 antagonist -36
CCCCN(CCCC)C(=O)CN(C)S(=O)(=O)c1ccc2c(c1)c(=O)n(C)c(=O)n2C	none
CC(=O)c1cccc(NC(=O)c2noc3c2CCCC3)c1	none
COc1cccc(CNS(=O)(=O)c2ccc3c(c2)C(C(C)C)C(=O)N3)c1 (stereo not given)	none
COC(=O)CN1C(=O)CSc2ccc(S(=O)(=O)Nc3cccc(C)c3)cc21	none
COc1cccc(N2CCN(C(=O)c3cc4cc5cc(C)ccc5nc4s3)CC2)c1	none
N#Cc1ccc(COc2ccc(CCO)cc2-n2nc3ccccc3n2)cc1	none
CCCN1CCc2c(sc(NC(=O)c3ccc(S(=O)(=O)N(C)c4ccccc4)cc3)c2C(N)=O)C1	D1 agonist 133, TRHR agonist 63
C[C@@H](C(=O)NCc1ccccn1)[C@@H]1C[C@@]1(C)[C@@H](NC(=O)OCc1ccccc1)c1ccccc1	D1 antagonist -31
CCOc1ccc(-c2nc3scc(-c4cccs4)c3c(=O)[nH]2)cc1	D1 antagonist -75
CC(C)Sc1ncc(Cl)c(C(=O)Nc2ccc(S(=O)(=O)N3CCCCC3C)cc2)n1 (stereo not given)	none
O=C(NCCCN1CCN(c2ccc(F)cc2)CC1)c1ccc2nc(CCc3ccccc3)oc2c1	none
CCCN(C(=O)c1cc2c(=O)oc3ccccc3c2s1)c1ccccc1C	none
COc1ccc(NC(=O)Cn2c(=O)oc3cc(S(=O)(=O)NCc4ccccc4)ccc32)c(OC)c1	none
COc1ccc2nc(NC(=O)c3cccc(-c4cc5ccccc5oc4=O)c3)sc2c1	D1 antagonist -33
CSCCC(NC(=O)c1ccccc1)C(=O)OCC(=O)c1ccc[nH]1 (stereo not given)	none
Cc1nnc(N)nc1C	D1 antagonist -38
Cc1ccc(NC(=S)NC(=O)C2CC2)cc1Cl	D1 antagonist -73
COc1ccc(C(=O)NCc2nnc(SCC(=O)N3CCc4ccccc43)n2Cc2ccccc2)cc1	D1 antagonist -30
CC(C)n1nc(C(=O)Nc2ccc3c(c2)OCO3)c2ccccc2c1=O	D1 antagonist -32 (no result: D1 potentiator)
O=c1oc2ccccc2c(N2CCN(c3ccccc3F)CC2)c1CN1CCCC1	none
COc1ccc(-n2nc(C(=O)Nc3cccc(C)n3)c3c4ccccc4n(C)c3c2=O)cc1Cl	none
CC(NCc1cccc(OCc2ccccc2)c1)C(O)c1ccccc1 (stereo not given)	D1 agonist 42 (no result: D1 antagonist)
COc1ccc(OCCSc2ncccn2)cc1	TRHR PAM 30.5
